PubChem BioAssay (NCATS)
Where “and” joins values, the source holds several entries; their conditions need not be identical. Identical values can stand only once. Records with an inconclusive call do not appear. Calls of active or inactive are those of the source. Unless noted, the call rests on the fitted dose curve; in most records, active means well fitted curve in the direction sought with a large enough effect; inconclusive means small, poorly fitted or top-dose-only effect, or another doubt; inactive means no such curve, though single readings can be large; an effect the other way counts as inactive or inconclusive.

What was measured:
[1] = Cell Viability - MRC5 (AID 434; calls by dose curve;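 further: potency means the concentration at half of the fitted maximal effect; cells exposed to compound for 40 hours at 37 °C; potency reflects cytotoxicity seen as loss of intracellular ATP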); settings: MRC5 lung fibroblast viability, qHTS
Procedure, shortened: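 Decrease in intracellular ATP, quantified by luciferase light output, reflects compound toxicity toward MRC5 cells exposed for 40 hr in complete culture medium. Concentration-response curves, scaled between DMSO and 100 uM tamoxifen, gave AC50 values.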

[2] = Cellular Toxicity (caspase-3) HUV-EC-C (AID 656); settings: HUV-EC-C cells, caspase-3 activation (apoptosis), vehicle = 0, 100 µM tamoxifen = 100%; series mostly up to 92.2 µM
Procedure, shortened: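 Luminescent Caspase-Glo 3/7 readout after 16 h, 37 °C compound exposure of HUV-EC-C endothelial cells, 1000 per well, complete medium. AC50 derived by Hill fitting, with DMSO as baseline and 100 uM tamoxifen as full activation.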

[3] = Cellular Toxicity (caspase-3) BJ (AID 658); settings: BJ fibroblasts, luminescence, normalized: DMSO 0%, staurosporine 100%; series mostly up to 91.7 µM;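 further: cells exposed to compound for 16 hours; 0% = DMSO basal and 100% = 10 µM staurosporine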
Procedure, shortened: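 Plated BJ cells (1000/well) rested 5 hr, received compound for 16 hr at 37 °C, then Caspase-Glo 3/7 reagent for 1 hr at room temperature before luminescence reading.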

[4] = Cellular Toxicity (caspase-3) Mesangial (AID 660); settings: mesangial cells, normalized: DMSO 0%, 100 µM tamoxifen 100%; series mostly up to 91.7 µM;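 further: combined caspase 3 and 7 activity read by Caspase-Glo luminescence; cells exposed to compound for 16 h before the caspase read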
Procedure, shortened: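 Caspase 3/7 activation measured by Caspase-Glo 3/7 luminescence (20 min, room temperature) following 16 h exposure of mesangial cells (1000/well); AC50 from Hill-equation fit, normalized to DMSO and 100 uM tamoxifen.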

[5] = Cellular Toxicity (caspase-3) H-4-II-E (AID 663); settings: H-4-II-E rat hepatoma; Potency: caspase-3 activation; series mostly up to 92.2 µM;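 further: cells exposed to compound for 16 hr before readout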
Procedure, shortened: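 Caspase 3/7 activation measured in H-4-II-E cells in complete culture medium after 16 hr treatment at 37 °C, using luciferase-coupled substrate readout; AC50 values come from Hill-equation fits of normalized concentration-response data.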

[6] = target: Cytochrome P450 3A4 (Homo sapiens) (UniProt P08684); experiment: qHTS Assay for Inhibitors and Substrates of Cytochrome P450 3A4 (AID 884); settings: recombinant CYP3A4, Luciferin-PPXE luminescence; series mostly up to 57.1 µM; further: on the % scale 0 is the no-effect control and ±100 the full control effect; nearly all actives have a fitted effect of over 50% in size
Sequence of Cytochrome P450 3A4 (Homo sapiens) (P08684 whole entry, looked up): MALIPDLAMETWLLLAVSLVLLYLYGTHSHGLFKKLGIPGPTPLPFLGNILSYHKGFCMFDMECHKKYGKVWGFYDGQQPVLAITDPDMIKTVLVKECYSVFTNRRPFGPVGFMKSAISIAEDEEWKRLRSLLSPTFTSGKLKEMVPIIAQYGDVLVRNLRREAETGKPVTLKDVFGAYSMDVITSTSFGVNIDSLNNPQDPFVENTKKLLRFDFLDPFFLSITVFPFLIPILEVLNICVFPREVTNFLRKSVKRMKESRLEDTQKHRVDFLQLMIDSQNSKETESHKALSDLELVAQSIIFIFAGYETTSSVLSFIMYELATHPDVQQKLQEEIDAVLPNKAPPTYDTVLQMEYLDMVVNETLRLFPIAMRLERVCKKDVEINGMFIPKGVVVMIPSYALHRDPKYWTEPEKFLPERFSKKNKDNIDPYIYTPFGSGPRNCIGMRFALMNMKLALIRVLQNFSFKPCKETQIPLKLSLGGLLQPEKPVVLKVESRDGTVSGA
Procedure, shortened: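 Luminescent readout of luciferin produced by CYP3A4 (20 nM) dealkylation of Luciferin-PPXE, 25 uM (its KM). NADPH-driven reaction ran 60 min at RT after 10 min compound preincubation; data scaled to 57 uM ketoconazole as 100% inhibition.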

[7] = Cell Viability - LYMP1-002 - Assay at 16 hr (AID 948); settings: LYMP1-002 lymphoblastoid cell viability; series mostly up to 92.2 µM;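 further: 0% = DMSO alone and full effect = 92 µM tetraoctylammonium bromide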
Procedure, shortened: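 ATP luminescence (CellTiter-Glo) was measured after 16 hr compound exposure at 37 C of 2500 lymphoblastoid LYMP1-002 cells per well. Concentration-response curves were fitted with the Hill equation to give AC50.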

[8] = MultiTox-Fluor Cytotoxicity Assay - LYMP1-003 - Dead Cells (AID 961); settings: LYMP1-003 lymphoblastoid cells, dead-cell protease fluorescence; series mostly up to 92.2 µM;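 further: 0% = DMSO and 100% = tetraoctylammonium bromide; nearly all actives have a fitted effect of over 70% in size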
Procedure, shortened: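 Acute toxicity is scored as increased dead-cell protease activity in human lymphoblastoid LYMP1-003 cells after 16 h compound exposure in complete culture medium. Activity is normalized to DMSO basal and 15 uM tetraoctylammonium bromide as full response.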

[9] = Cell Viability - LYMP2-003 (AID 965); settings: LYMP2-003 lymphoblastoid cell viability; series mostly up to 92.2 µM;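 further: cells exposed to compounds for 24 h before reading; 0% = DMSO only and full effect = 92 µM tetraoctylammonium bromide; nearly all actives have a fitted effect of over 50% in size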
Procedure, shortened: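 CellTiter-Glo luminescence quantified ATP loss after 24 h compound treatment of LYMP2-003 lymphoblastoid cells at 37 C. Titration series were fitted with the standard Hill equation to give AC50.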

[10] = Cell Viability - LYMP2-011 (AID 969); settings: LYMP2-011 lymphoblastoid cells viability; series mostly up to 92.2 µM;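 further: 0% = DMSO only and full inhibition = 92 µM tetraoctylammonium bromide; nearly all actives have a fitted effect of over 60% in size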
Procedure, shortened: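 Cytotoxicity qHTS with ATP content as read-out: lymphoblastoid cells (2500/well) exposed to compound for 24 h at 37 C, then luciferase luminescence measured. Concentration-response data fitted with the standard Hill equation to give AC50.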

[11] = Cell Viability - LYMP2-013 (AID 970); settings: LYMP2-013 lymphoblastoid cells viability; series mostly up to 92.2 µM;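 further: 0% = DMSO only and full inhibition = tetraoctylammonium bromide control; nearly all actives have a fitted effect of over 55% in size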
Procedure, shortened: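 qHTS cytotoxicity: ATP-dependent luminescence (CellTiter-Glo, 30 min room temperature) read after 24 h compound exposure at 37 C of 2500 LYMP2-013 lymphoblastoid cells per well. Concentration-response fitted with Hill equation to give AC50.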

[12] = Cell Viability - LYMP2-026 (AID 989); settings: LYMP2-026 lymphoblastoid cell viability, qHTS; series mostly up to 92.2 µM; further: on the % scale 0 is the no-effect control and ±100 the full control effect; nearly all actives have a fitted effect of over 50% in size
Procedure, shortened: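 Cytotoxicity read as ATP-dependent luminescence (CellTiter-Glo, 30 min room temperature) after 24 h compound treatment at 37 C. LYMP2-026 lymphoblastoid line seeded at 2500 cells/well; AC50 derived by standard Hill equation.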

[13] = Cell Viability - LYMP1-002 - Assay at 24 hr (AID 993); settings: LYMP1-002 lymphoblastoid cells viability; series mostly up to 92.2 µM; further: on the % scale 0 is the no-effect control and ±100 the full control effect
Procedure, shortened: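 qHTS cytotoxicity at 24 h: CellTiter-Glo ATP luminescence in lymphoblastoid line LYMP1-002 incubated with compound at 37 °C. Concentration-response modeled with the Hill equation for AC50; tetraoctylammonium bromide served as positive control.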

[14] = qHTS assay for small molecule disruptors of the mitochondrial membrane potential - 5 hr assay (AID 651755; calls by dose curve; further: on the % scale 0 is the no-effect control and ±100 the full control effect; nearly all actives have a fitted effect of over 40% in size); settings: JC-1-type ratio dye; series mostly up to 92.2 µM
Procedure, shortened: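 Seed HepG2 overnight, add compound, incubate 5 hr at 37C and 5% CO2, stain 30 min with Mito-MPS, then measure monomer (490/535 nm) and aggregate (540/590 nm) fluorescence.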

[15] = qHTS assay for environmental chemicals that activate the Aryl hydrocarbon Receptor (AhR) signaling pathway (AID 651777); settings: 1A2-DRE human hepatoma cells, luciferase, 24 h; activation: hits give high values; further: % of control where 0% means no effect; nearly all actives have a fitted effect of over 15% in size
Procedure, shortened: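 Stable CYP1A2 promoter/DRE-luciferase human hepatoma line treated 24 hr; One-Glo luminescence, 30 min RT.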

[16] = target: Nuclear receptor ROR-gamma (Homo sapiens) (UniProt P51449); experiment: qHTS assay for small molecule antagonists of the retinoid-related orphan receptor gamma (ROR-gamma) signaling pathway (AID 651802); settings: ROR-gamma antagonist cell reporter assay; series mostly up to 92.2 µM;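 further: CHO cells with doxycycline-induced ROR-gamma expression; luciferase reporter luminescence driven by ROR response element; on the % scale 0 is the no-effect control and ±100 the full control effect; nearly all actives have a fitted effect of over 60% in size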
Sequence of Nuclear receptor ROR-gamma (Homo sapiens) (P51449 whole entry, looked up): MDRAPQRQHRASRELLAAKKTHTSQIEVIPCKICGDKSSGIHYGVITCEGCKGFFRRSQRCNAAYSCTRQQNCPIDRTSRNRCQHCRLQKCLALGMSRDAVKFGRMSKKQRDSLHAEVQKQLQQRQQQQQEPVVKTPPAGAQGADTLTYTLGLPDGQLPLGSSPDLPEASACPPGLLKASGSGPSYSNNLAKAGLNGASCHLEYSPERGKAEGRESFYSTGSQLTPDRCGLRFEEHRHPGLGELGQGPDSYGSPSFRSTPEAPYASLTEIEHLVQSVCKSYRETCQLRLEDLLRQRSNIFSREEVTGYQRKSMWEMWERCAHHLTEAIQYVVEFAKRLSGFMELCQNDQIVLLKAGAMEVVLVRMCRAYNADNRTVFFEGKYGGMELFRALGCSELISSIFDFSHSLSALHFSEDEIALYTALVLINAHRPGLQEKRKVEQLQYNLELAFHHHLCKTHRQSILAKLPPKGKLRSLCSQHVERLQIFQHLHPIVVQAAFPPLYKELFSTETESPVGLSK
Procedure, shortened: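 Luminescence (One-Glo, 30 min RT) measured 16 h after compound addition and doxycycline induction at 37C. Reporter: RORE-luciferase under TET-inducible ROR-gamma in CHO cells.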

[17] = target: Nuclear receptor subfamily 1 group I member 2 (Rattus norvegicus) (UniProt Q9R1A7); experiment: qHTS assay for small molecule activators of the rat pregnane X receptor (rPXR) signaling pathway (AID 651751; call rule not given here; further: 0% is about no effect); settings: rPXR reporter cells, luciferase (One-Glo), 24 h
Sequence of Nuclear receptor subfamily 1 group I member 2 (Rattus norvegicus) (Q9R1A7 whole entry, looked up): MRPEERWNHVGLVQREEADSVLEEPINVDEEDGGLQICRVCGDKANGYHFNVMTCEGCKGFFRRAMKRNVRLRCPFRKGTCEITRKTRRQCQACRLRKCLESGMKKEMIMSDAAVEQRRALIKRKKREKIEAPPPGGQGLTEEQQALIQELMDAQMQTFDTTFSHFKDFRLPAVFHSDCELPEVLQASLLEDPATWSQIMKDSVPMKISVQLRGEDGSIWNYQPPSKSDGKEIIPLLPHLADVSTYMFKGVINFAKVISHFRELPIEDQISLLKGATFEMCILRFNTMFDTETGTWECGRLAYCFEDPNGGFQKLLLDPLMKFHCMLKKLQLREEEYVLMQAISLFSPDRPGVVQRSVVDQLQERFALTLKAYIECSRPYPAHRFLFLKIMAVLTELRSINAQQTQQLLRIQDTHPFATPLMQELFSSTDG

[18] = qHTS assay for small molecule activators of the human pregnane X receptor (PXR) signaling pathway (AID 720659; call rule not given here; further: 0% is about no effect); settings: DPX-2 HepG2 CYP3A4-luciferase, 24 h; series mostly up to 92.3 µM
[19] = qHTS assay for small molecule disruptors of the mitochondrial membrane potential - 1 hr assay (AID 651754; calls by dose curve; further: on the % scale 0 is the no-effect control and ±100 the full control effect; nearly all actives have a fitted effect of over 35% in size); settings: series mostly up to 92.2 µM
Procedure, shortened: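 Mitochondrial potential in living HepG2 cells after 1 hr compound treatment at 37C was read with Mito-MPS dye added for a further 30 min. Red aggregate and green monomer fluorescence were measured; loss of potential leaves dye as cytoplasmic monomers.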

[20] = target: Peroxisome proliferator-activated receptor alpha (Homo sapiens) (UniProt Q07869); experiment: qHTS assay for small molecule agonists of the peroxisome proliferator-activated receptor alpha (PPARalpha) signaling pathway (AID 651778); settings: PathHunter PPARalpha complementation, chemiluminescence, 6 h; hits give high values; further: % of control where 0% means no effect
Sequence of Peroxisome proliferator-activated receptor alpha (Homo sapiens) (Q07869 whole entry, looked up): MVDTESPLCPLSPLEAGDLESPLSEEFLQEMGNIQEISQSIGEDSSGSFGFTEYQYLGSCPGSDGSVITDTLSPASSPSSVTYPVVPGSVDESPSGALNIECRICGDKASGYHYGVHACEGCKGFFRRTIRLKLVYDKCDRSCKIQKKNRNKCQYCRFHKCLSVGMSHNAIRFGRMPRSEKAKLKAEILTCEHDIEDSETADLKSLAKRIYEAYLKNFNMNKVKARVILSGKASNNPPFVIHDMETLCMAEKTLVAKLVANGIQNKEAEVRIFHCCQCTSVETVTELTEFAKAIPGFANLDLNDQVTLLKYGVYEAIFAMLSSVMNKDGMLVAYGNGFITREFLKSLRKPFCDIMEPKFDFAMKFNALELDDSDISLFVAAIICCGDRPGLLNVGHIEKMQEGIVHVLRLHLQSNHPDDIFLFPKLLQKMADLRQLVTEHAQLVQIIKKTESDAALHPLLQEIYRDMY
Procedure, shortened: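 Cells plated at 2,000/well and held overnight at 37 C, 5% CO2, then compound added by pin tool for 6 hr; after PathHunter detection reagent and 60 min at room temperature, chemiluminescence from enzyme complementation was read.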

O=c1ccc(=O)[nH][nH]1
inactive: Potency [1] > 92 µM | outcome [2] | outcome [3] | outcome [4] | Potency [5] | Potency [6] | outcome [7] | Potency [8] | Potency [9] | Potency [10] | Potency [11] | Potency [12] | Potency [13] | Potency [14] | activation [15] 0.524% and -2.54% | Potency [16] | max response [17] 0.0495% and -4.15% | outcome [18]

CC(=O)CCC(C)=O
inactive: outcome [2] | outcome [3] | outcome [4] | Potency [5] | Potency [6] | outcome [7] | Potency [8] | Potency [9] | Potency [10] | Potency [11] | Potency [12] | Potency [13] | Potency [19] | Potency [14] | activation [15] 1.06% | max response [20] -3.42% | max response [17] -1.31% | outcome [18]

Cl/C=C/CCl
inactive: outcome [2] | Potency [5] | Potency [6] | outcome [7] | Potency [8] | Potency [9] | Potency [10] | Potency [11] | Potency [12] | Potency [13] | Potency [19] | Potency [14] | max response [20] -3.36% | Potency [16] | max response [17] -4.52% | outcome [18]

BrC(Br)Br
inactive: Potency [1] > 92 µM | outcome [2] | outcome [4] | Potency [5] | Potency [6] | outcome [7] | Potency [8] | Potency [9] | Potency [10] | Potency [11] | Potency [12] | Potency [13] | Potency [19] | Potency [14] | activation [15] 2.01% | max response [20] -7% | Potency [16] | max response [17] 0.0785% | outcome [18]

BrCC(Br)C1CCC(Br)C(Br)C1 (stereo not drawn)
inactive: Potency [1] > 92 µM | Potency [6] | outcome [7] | Potency [8] | Potency [9] | Potency [10] | Potency [11] | Potency [13] | Potency [19] | Potency [14] | activation [15] -0.172% | max response [20] 4.79% | Potency [16] | max response [17] -6.51%

C=CC=O
inactive: Potency [1] > 92 µM | outcome [2] | outcome [3] | outcome [4] | Potency [5] | Potency [6] | outcome [7] | Potency [8] | Potency [9] | Potency [10] | Potency [11] | Potency [13] | activation [15] 1.3% | Potency [16] | max response [17] 1.01% | outcome [18]

COC(=O)Nc1nc2ccccc2[nH]1
inactive: outcome [3] | outcome [4] | Potency [5] | outcome [7] | Potency [8] | Potency [9] | Potency [10] | Potency [11] | Potency [12] | Potency [13] | Potency [19] | Potency [14] | activation [15] 7.05% | max response [20] -5.67% and 0.607% | Potency [16]

Clc1cccc2ccccc12
inactive: outcome [2] | outcome [3] | outcome [4] | Potency [5] | Potency [6] | outcome [7] | Potency [8] | Potency [9] | Potency [10] | Potency [11] | Potency [12] | Potency [13] | Potency [19] | Potency [14] | activation [15] -0.754% | max response [20] -0.995% | Potency [16] | max response [17] 3.21% | outcome [18]

CC(C)(OOC(C)(C)c1ccccc1)c1ccccc1
inactive: Potency [1] > 92 µM | outcome [2] | outcome [3] | outcome [4] | Potency [5] | Potency [6] | outcome [7] | Potency [8] | Potency [9] | Potency [10] | Potency [12] | Potency [13] | Potency [19] | Potency [14] | activation [15] -0.821% and 0.322% | max response [20] -0.439% and 3.52% | Potency [16] | max response [17] -3.9% and 4.2%
